Test results reported in PubChem BioAssay (Tox21).
Inconclusive results are not listed. Active and inactive are the calls of the source. Unless noted, calls come from the whole dose curve; as a rule, active = well fitted curve in the direction sought with a large enough effect in the repeat runs; inconclusive = weak or mixed curves; inactive = no such curve, though single readings can be large; an effect the other way counts as inactive or inconclusive.

Legend:
[1] = qHTS assay to identify small molecule antagonists of the vitamin D receptor (VDR) signaling pathway - cell viability counter screen (AID 743225); note: nearly all actives have a fitted effect of over 50% in size
In short: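 Cells (VDR-UAS-bla HEK 293T) are plated, rested 4 h at 37C, dosed with compound and 3 nM final 1-alpha,25-dihydroxy vitamin D3, and incubated 16 h. Viability is taken from CellTiter-Glo luminescence in the reporter wells.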

[2] = qHTS assay to identify small molecule agonists of the NFkB signaling pathway (AID 1159509; active = well fitted curve in the direction sought with a large enough effect in the signal ratio in the repeat runs, not every such curve was filed as active; the % refers to the signal ratio; note: series mostly up to about 61 µM)
In short: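 NFkB-bla ME-180 cells carry a beta-lactamase reporter under an NF-kB response element. They were plated overnight, then exposed to compounds for 5 h at 37 C. Read-out is LiveBLAzer FRET after 1.5 hr at room temperature (405 nm excitation; 460/530 nm emission).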

[3] = qHTS assay to identify small molecule agonists of the NFkB signaling pathway - cell viability counter screen (AID 1159515; calls by dose curve; note: series mostly up to about 61 µM; nearly all actives have a fitted effect of over 55% in size)
In short: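 5 hr compound treatment of NFkB-bla ME-180 cells (2,000/well, seeded overnight beforehand), followed by reporter substrate for 1.5 hr. CellTiter-Glo added afterward; luminescence after 30 min RT.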

[4] = qHTS assay to identify small molecule agonists of the endoplasmic reticulum stress response signaling pathway (AID 1159516; active = well fitted activation curve with a large enough effect in the signal ratio in the repeat runs, not every such curve was filed as active; the % refers to the signal ratio)
In short: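 Reporter HeLa cells (ESRE-beta-lactamase) underwent 5 hr compound incubation at 37 C and 5% CO2 in quantitative HTS format. Detection followed 2 hr of FRET substrate loading at room temperature.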

[5] = qHTS assay to identify small molecule agonists of the endoplasmic reticulum stress response signaling pathway - cell viability counter screen (AID 1159517; calls by dose curve;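 note: HeLa cells carrying an ER stress response element beta-lactamase reporter; series mostly up to about 61 µM; nearly all actives have a fitted effect of over 50% in size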)
In short: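 CellTiter-Glo was added to wells already read for beta-lactamase FRET, and luminescence was recorded 30 min later. Cells: ESRE-bla HeLa, 1,500 per well, compound exposure 5 hr at 37 C.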

[6] = qHTS assay to identify small molecule antagonists of the retinoid-related orphan receptor gamma (ROR-gamma) signaling pathway - cell viability counter screen (AID 1159520); note: nearly all actives have a fitted effect of over 50% in size
In short: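 Tet-on ROR gamma CHO cells (1,000/well) were plated 4 hr, given compounds in DMSO for 2 hr at 37 C, then induced with 1 uM final doxycycline for 16 hr. Viability was read as ATP by CellTiter-Glo luminescence after 30 min.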

[7] = biological target: Nuclear receptor ROR-gamma (Homo sapiens) (UniProt P51449); experiment: qHTS assay to identify small molecule antagonists of the retinoid-related orphan receptor gamma (ROR-gamma) signaling pathway (AID 1159521;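 note: CHO cells with doxycycline inducible ROR-gamma driving an RORE luciferase reporter; top concentration of the series differs between compounds; nearly all actives have a fitted effect of over 50% in size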)
In short: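 RORγ antagonism is scored from reduced reporter luminescence in Tet-on CHO cells. Induction used 1 uM final doxycycline hyclate for 16 h at 37 C, following a 2 h compound exposure.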

[8] = qHTS assay to identify small molecule agonists of the AP-1 signaling pathway - cell viability counter screen (AID 1159525; calls by dose curve; note: nearly all actives have a fitted effect of over 55% in size)
In short: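 ME-180 AP-1-bla, 2500 cells/well, Opti-MEM + 0.5% dialyzed FBS; overnight 37 °C; cpd 15-pt titration, 5 h 37 °C; CellTiter-Glo 30 min RT; luminescence read; normalised to TOAB and DMSO controls.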

[9] = qHTS assay to identify small molecule agonists of the AP-1 signaling pathway (AID 1159526; calls by dose curve)
[10] = biological target: Retinoic acid receptor RXR-alpha (Homo sapiens) (UniProt P19793); experiment: qHTS assay to identify small molecule agonists of the RXR signaling pathway (AID 1159527; calls by dose curve; note: nearly all actives have a fitted effect of over 35% in size)
In short: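 qHTS of the Tox21 10K library in GeneBLAzer RXR-alpha HEK 293T cells carrying a beta-lactamase reporter […]; 16 hr treatment, 9-cis retinoic acid as agonist control, FRET read-out.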

[11] = qHTS assay to identify small molecule agonists of the RXR signaling pathway - cell viability counter screen (AID 1159529)
In short: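 Cell viability is measured by CellTiter-Glo luminescence, 30 min at room temperature, in wells already read for beta-lactamase. Engineered HEK 293T cells (RXR-alpha-UAS-bla) are dosed 16 hr at 37 C. Tetraoctyl ammonium bromide serves as positive control.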

[12] = qHTS assay to identify small molecule antagonists of the retinoid acid receptor (RAR) signaling pathway - cell viability counter screen (AID 1159551); note: nearly all actives have a fitted effect of over 35% in size
In short: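 Seed C3RL4 cells; next day add compound, then retinol to 1 uM final; incubate 6 h at 37 C; add CellTiter-Glo; read luminescence after 30 min at RT.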

[13] = qHTS assay to identify small molecule antagonists of the retinoic acid receptor (RAR) signaling pathway (AID 1159552; note: nearly all actives have a fitted effect of over 50% in size)
In short: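 Quantitative HTS in C3RL4 RARE-luciferase reporter cells. Compounds were added with 1 uM (final) retinol; luminescence was read after 6 hr.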

[14] = qHTS assay to identify small molecule agonists of the vitamin D receptor (VDR) signaling pathway - cell viability counter screen (AID 743224)
In short: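 Here cell health was gauged by luminescent ATP detection (CellTiter-Glo, 30 min RT) in VDR-bla cells that had been incubated with test compounds for 16 h at 37C and 5% CO2.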

[15] = qHTS assay to identify small molecule agonists of the retinoic acid receptor (RAR) signaling pathway (AID 1159553)
In short: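 Activation of retinol signaling was monitored via a RARE luciferase reporter in C3RL4 cells. After 6 hr compound treatment at 37 C, detection reagent was added for 30 min at room temperature before luminescence reading.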

[16] = qHTS assay to identify small molecule antagonists of the estrogen related receptor (ERR) signaling pathway - cell viability counter screen (AID 1224818);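 note: series mostly up to about 46 µM; viability measured after 17.5 h of compound exposure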
In short: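 In the same ERR cell assay, compound-treated wells (17.5 h, 37 C) were multiplexed with a fluorogenic viability reagent, CellTiter-Fluor, read after 30 min to flag cytotoxic substances.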

[17] = qHTS assay to identify small molecule agonists of the estrogen related receptor (ERR) signaling pathway (AID 1224820)
In short: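 ERR reporter cell line (from NTP), 2,000 cells/well, incubated 6 h before compound addition, then 18 h at 37 C. Luminescence measured 30 min after One-Glo reagent at room temperature.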

[18] = system: estrogen-related receptor alpha (ERRalpha) with PGC-1alpha coactivator, human; experiment: qHTS assay to identify small molecule antagonists of the estrogen related receptor signaling pathway with the pleiotropic PPARgamma coactivator (PGC) (AID 1224821; calls by dose curve)
In short: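 PGC/ERR reporter cell line, plated 6 h before compound addition, then exposed 18 h at 37 °C. Luciferase activity read by luminescence 30 min after One-Glo addition; decrease indicates antagonism.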

[19] = qHTS assay to identify small molecule antagonists of the estrogen related receptor signaling pathway with the pleiotropic PPARgamma coactivator (PGC) cell viability counter screen (AID 1224822; note: series mostly up to about 46 µM)
In short: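 Compounds in DMSO, with positive and negative controls, were applied to PGC/ERR cells (2,000/well) and left 17.5 h at 37 C before CellTiter-Fluor detection.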

[20] = qHTS assay to identify small molecule antagonists of the estrogen related receptor (ERR) signaling pathway (AID 1224819)
In short: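 qHTS in ERR cells, 2,000/well, 1536 format. Cpd (DMSO) added after 6 h settle, 18 h 37 C. One-Glo luminescence, 30 min RT.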

Measured: Potency

Retinoic acid receptor RXR-alpha (Homo sapiens), sequence (P19793 whole entry, looked up): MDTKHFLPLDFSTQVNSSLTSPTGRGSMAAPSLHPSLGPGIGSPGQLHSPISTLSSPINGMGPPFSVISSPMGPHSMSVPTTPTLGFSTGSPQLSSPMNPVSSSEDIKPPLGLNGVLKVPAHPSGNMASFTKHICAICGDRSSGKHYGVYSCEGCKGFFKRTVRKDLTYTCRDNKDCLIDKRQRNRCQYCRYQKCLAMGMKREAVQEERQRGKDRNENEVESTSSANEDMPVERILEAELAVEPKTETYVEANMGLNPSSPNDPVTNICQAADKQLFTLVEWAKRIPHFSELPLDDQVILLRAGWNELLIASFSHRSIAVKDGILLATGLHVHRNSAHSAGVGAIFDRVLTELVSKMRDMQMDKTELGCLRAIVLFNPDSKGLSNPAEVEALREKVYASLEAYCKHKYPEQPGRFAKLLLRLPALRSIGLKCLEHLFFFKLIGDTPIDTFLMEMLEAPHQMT

CCN[C@H](C)Cc1cccc(C(F)(F)F)c1
not listed: [14] | [15] | [16] | [17] | [18] | [19] | [20]
inactive: all other assays above

Cn1c(N)nc2c3cccnc3ccc21
not listed: [15] | [16] | [17] | [18] | [19] | [20]
inactive: all other assays above

CC(Cc1ccccc1)NCCn1cnc2c1c(=O)n(C)c(=O)n2C (configuration not stated)
not listed: [14] | [15] | [16] | [17] | [18] | [19] | [20]
inactive: all other assays above

CCCC[N+](=O)[O-]
not listed: [15] | [16] | [17] | [18] | [19] | [20]
inactive: all other assays above

O=C(CCl)NCO
not listed: [12] | [16] | [17] | [18] | [19] | [20]
inactive: all other assays above

CCOC1Oc2ccc(OS(C)(=O)=O)cc2C1(C)C (configuration not stated)
not listed: [15] | [16] | [17] | [18] | [19] | [20]
inactive: all other assays above

Cn1c(CCCC(=O)O)nc2cc(N(CCCl)CCCl)ccc21
inactive: [16] | [17] | [18] | [19]

NNC(N)=O
inactive: [16] | [19]

O=CCCl
not listed: [2] | [12] | [14] | [16] | [17] | [18] | [19] | [20]
inactive: all other assays above

O=C(Cl)CCl
not listed: [2] | [12] | [14] | [16] | [17] | [18] | [19] | [20]
inactive: all other assays above

O=C(NC(=O)c1c(F)cccc1F)Nc1cc(Cl)c(F)c(Cl)c1F
not listed: [1] | [2] | [12] | [16] | [17] | [18] | [19] | [20]
inactive: all other assays above

CN(C)CCc1c[nH]c2cccc(OP(=O)(O)O)c12
not listed: [2] | [15] | [16] | [17] | [18] | [19] | [20]
inactive: all other assays above

O=c1[nH]oc2c1CCNC2
not listed: [2] | [12]
inactive: all other assays above

CCCOC(=O)c1cncn1C(C)c1ccccc1 (configuration not stated)
not listed: [2] | [16] | [17] | [18] | [19] | [20]
inactive: all other assays above

C=CC=O
not listed: [2] | [14] | [16] | [17] | [18] | [19] | [20]
inactive: all other assays above
